Assay outcomes (PubChem)
The list is not random: actives were taken first. Their share in the collection is about 12%.
SARS PLpro yeast-1 – qHTS of Yeast-based Assay for SARS-CoV PLP. S. cerevisiae expressing SARS-CoV PLpro, growth rescue. AID 485353, 2010. Potency, µM (series often up to 32.9 µM), hits mostly activators. 330,000 tested, 0.19% active; calls by dose curve; note: nearly all actives have a fitted effect of over 55% in size
AmpC inh no detg – qHTS Inhibitors of AmpC Beta-Lactamase (assay without detergent); AID 485341, 2010; 330,000 tested, 0.52% active; Potency, µM (series often up to 57.1 µM), hits mostly inhibitors; P00811; AmpC nitrocefin hydrolysis, absorbance 480 nm, 0.0001% Triton; note: nearly all actives have a fitted effect of over 20% in size
Target sequence (P00811 whole entry, looked up): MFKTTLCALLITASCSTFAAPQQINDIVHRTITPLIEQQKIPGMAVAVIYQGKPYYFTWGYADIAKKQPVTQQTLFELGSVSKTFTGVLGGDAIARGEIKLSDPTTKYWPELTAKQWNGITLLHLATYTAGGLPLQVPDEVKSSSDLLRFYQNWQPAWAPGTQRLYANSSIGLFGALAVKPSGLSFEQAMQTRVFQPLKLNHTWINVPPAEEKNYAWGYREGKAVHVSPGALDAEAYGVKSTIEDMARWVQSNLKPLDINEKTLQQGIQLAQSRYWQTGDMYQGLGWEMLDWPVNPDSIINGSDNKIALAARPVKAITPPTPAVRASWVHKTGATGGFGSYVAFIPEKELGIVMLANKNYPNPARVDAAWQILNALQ
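20 mM phosphate pH 7.0 + 0.01% (detergent screen) or 0.0001% Triton X-100; 5.3 nM AmpC reagent; cpd preinc 15 min RT; nitrocefin (800 uM stock) to start; A480 q20 s × 4 min; Activity was normalised to no-enzyme and no-compound control wells.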
AmpC detergent – qHTS Inhibitors of AmpC Beta-Lactamase (assay with detergent); P00811; AID 485294, 2010; 370,000 tested, 0.041% active; Potency, µM (highest dose often 114 µM), actives largely listed as inhibitors; AmpC hydrolysis of nitrocefin, absorbance 480 nm, 0.01% Triton; note: nearly all actives have a fitted effect of over 25% in size
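20 mM phosphate pH 7.0 + 0.01% (detergent screen) or 0.0001% Triton X-100; 5.3 nM AmpC reagent; cpd preinc 15 min RT; nitrocefin (800 uM stock) to start; A480 q20 s × 4 min; Activity was normalised to no-enzyme and no-compound control wells.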
Sm TGR block – qHTS Assay for the Inhibitors of Schistosoma Mansoni Peroxiredoxins | purified TGR, DTNB reduction, TNB absorbance 405 nm | Potency, µM (doses to about 114 µM), actives largely listed as inhibitors | 360,000 tested, 3% active | AID 485364, 2010; note: nearly all actives have a fitted effect of over 60% in size
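First, TGR (20 nM dispensed) and NADPH were mixed with compound. Second, a 15 min room-temperature incubation followed. Third, further NADPH and then DTNB were added to start the reaction. Finally, TNB absorbance was monitored kinetically.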
Pf growth 96h – Primary qHTS for delayed death inhibitors of the malarial parasite plastid, 96 hour incubation | 320,000 tested, 6.9% active | P. falciparum luciferase reporter growth, 96 h | Potency, µM (series often up to 28.7 µM), usual class: inhibitors
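Delayed-death screen, second-generation endpoint: infected erythrocytes, 2% hematocrit, 0.05% parasitemia final; 96 hours at 37 C, 5% CO2; luciferase detection reagent; luminescence decrease equals reduced growth.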
Pf growth 48h – Primary qHTS for delayed death inhibitors of the malarial parasite plastid, 48 hour incubation; P. falciparum luciferase growth in erythrocytes, 48 h; Potency, µM (titrated, usually from 28.7 µM), hits mostly inhibitors; 310,000 tested, 5.9% active; AID 504832, 2011
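Luminescence readout; reporter = integrated firefly luciferase in P. falciparum. RBC culture at 2% hematocrit, 0.1% parasitemia final, 37 C/5% CO2; decreased signal taken as growth inhibition.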
SARS PLpro yeast-2 – qHTS of Yeast-based Assay for SARS-CoV PLP: Hit Validation | shares compounds with SARS PLpro yeast-1 | yeast expressing SARS-CoV PLpro, growth phenotype rescue | calls only | 1,000 tested, 19% active; call rule not given here
Each line names hits and unclear results; the compound was inactive in the other large screens (follow-up assays come after a bar, where shown). Unless noted, calls come from the whole dose curve; as a rule, active = well fitted curve in the direction sought with a large enough effect; inconclusive = small, poorly fitted or top-dose-only effect, or another doubt; inactive = no such curve, though single readings can be large; an effect the other way counts as inactive or inconclusive.

Cc1cc([N+](=O)[O-])nn1CC(=O)N(C)C1CCCCC1	none
O=C(Nc1cc([N+](=O)[O-])ccc1Cl)c1cccnc1	SARS PLpro yeast-1 inconclusive, Pf growth 96h inconclusive
NS(=O)(=O)c1ccc(NC(=S)NCCc2ccccc2)cc1	none (no result: Sm TGR block)
CCOC(=O)CSc1nc(C(C)(C)C)cc(C(F)(F)F)c1C#N	none (no result: Pf growth 96h)
CCCc1cc(=O)[nH]c(SCC(=O)NC2CCCc3ccccc32)n1 (centres undefined)	none
COc1ccc(C2=NN(C(=O)c3cccs3)C(c3ccccc3OC)C2)cc1OC (centres undefined)	Pf growth 48h inconclusive
O=C(/C=C\c1ccco1)Oc1cccc2cccnc12	Sm TGR block inconclusive, Pf growth 48h inconclusive
CCC(=O)NC(c1ccc(C)cc1)c1ccc2cccnc2c1O (centres undefined)	SARS PLpro yeast-1 inconclusive, Pf growth 48h 4.7µM | SARS PLpro yeast-2 inactive
O=C(O)Cn1nc(-c2ccccc2)oc1=O	none (no result: Pf growth 96h)
Cc1c(C(=O)NC(=S)Nc2ccccc2N2CCCC2)cccc1[N+](=O)[O-]	SARS PLpro yeast-1 7.1µM, Pf growth 96h inconclusive, Pf growth 48h 15µM | SARS PLpro yeast-2 active
COc1cccc(NC(=O)Nc2ccc(Cc3ccncc3)cc2)c1	none
COc1ccc(NC(=O)CN2CCOCC2)cc1S(=O)(=O)N1CCCCC1	SARS PLpro yeast-1 inconclusive | SARS PLpro yeast-2 inactive
O=C(N/N=C/c1c(O)n(CCc2ccccc2)c(=O)[nH]c1=O)c1ccccc1O	SARS PLpro yeast-1 2.24µM | SARS PLpro yeast-2 inconclusive
CCCC(=O)NC(c1ccc(N(C)C)cc1)c1ccc2cccnc2c1O (centres undefined)	SARS PLpro yeast-1 7.1µM, AmpC detergent inconclusive, Pf growth 48h 6.6µM | SARS PLpro yeast-2 inconclusive
CCN1c2ccccc2S(=O)(=O)c2ccccc21	Pf growth 96h inconclusive, Pf growth 48h inconclusive
COC(=O)c1cc(OC)c(OC)cc1NCC(=O)Nc1ccc(C)cc1	SARS PLpro yeast-1 4.5µM | SARS PLpro yeast-2 inactive
COc1ccc(C2C(C#N)=C(C)NC3=C2C(=O)c2ccccc23)cc1 (centres undefined)	Pf growth 96h inconclusive
CCOC(=O)C1CCN(CC(=O)Nc2c(C(=O)OC)[nH]c3ccccc23)CC1	AmpC detergent inconclusive (no result: Pf growth 48h)
C[C@@H]1C[C@H]2[C@@H]3CCC4=CC(=O)C=C[C@]4(C)[C@@]3(F)[C@@H](O)C[C@]2(C)[C@H]1C(=O)CO	SARS PLpro yeast-1 10µM, Pf growth 96h 9.3µM, Pf growth 48h inconclusive | SARS PLpro yeast-2 inactive
CC1CCc2nn(CC(=O)NCCCN3CCCC3=O)cc2C1 (centres undefined)	Pf growth 96h inconclusive (no result: Pf growth 48h)
Cc1cc(NC(c2ccc(Cl)cc2)c2ccc3cccnc3c2O)no1 (centres undefined)	SARS PLpro yeast-1 inconclusive, AmpC inh no detg 4.5µM, Sm TGR block 13µM, Pf growth 96h 0.33µM (no result: Pf growth 48h) | SARS PLpro yeast-2 inactive
CC(=O)NC(c1ccco1)c1ccc2cccnc2c1O (centres undefined)	SARS PLpro yeast-1 inconclusive, AmpC detergent inconclusive, Pf growth 48h 10µM | SARS PLpro yeast-2 active
O=C(Nc1nnc(C2CC2)o1)c1ccc(S(=O)(=O)N2CCc3ccccc3C2)cc1	SARS PLpro yeast-1 inconclusive, AmpC detergent inconclusive, Pf growth 96h inconclusive | SARS PLpro yeast-2 inconclusive
COc1ccc(OCC(=O)Nn2c(-c3ccc(OC)cc3)nc3ccccc3c2=O)cc1	SARS PLpro yeast-1 inconclusive | SARS PLpro yeast-2 active
Cc1sc2nc(CSCC(=O)N(C)c3ccccc3)[nH]c(=O)c2c1C	SARS PLpro yeast-1 inconclusive, Pf growth 96h inconclusive, Pf growth 48h inconclusive | SARS PLpro yeast-2 inactive
COc1nc(Nc2ccc(C(C)C)cc2)nc(OC)n1	SARS PLpro yeast-1 inconclusive, AmpC detergent inconclusive, Pf growth 48h 1.17µM | SARS PLpro yeast-2 inactive
C=C(C)CNC(=S)N/N=C(\C)c1ccc(Cl)s1	SARS PLpro yeast-1 inconclusive, Pf growth 96h inconclusive, Pf growth 48h 11.7µM | SARS PLpro yeast-2 active
CC(C)CN1CN(Cc2ccccc2)CNC1=S	SARS PLpro yeast-1 13µM, Pf growth 96h inconclusive | SARS PLpro yeast-2 active
Cc1c(C=O)c2ccccc2n1Cc1ccc([N+](=O)[O-])cc1	SARS PLpro yeast-1 inconclusive, Pf growth 48h inconclusive | SARS PLpro yeast-2 inactive
COc1ccc2cc3cc(C(=O)NCc4ccco4)oc3nc2c1	Sm TGR block inconclusive (no result: Pf growth 48h)
Cc1cccc(NC(=S)NCC2CCCO2)c1 (centres undefined)	SARS PLpro yeast-1 inconclusive (no result: Pf growth 96h) | SARS PLpro yeast-2 inactive
CCOc1ccc2nc(N3CCCC(C(=O)Nc4ccc(OC)cc4)C3)sc2c1 (centres undefined)	none (no result: SARS PLpro yeast-1, AmpC inh no detg, Pf growth 96h, Pf growth 48h)
CCC(C)NC(=O)CSc1nnc(-c2ccoc2C)n1CC1CCCO1 (centres undefined)	Pf growth 96h inconclusive
CN(C)c1ccc(CNC(=O)c2cccc(NC(=O)N3CCSc4ncccc43)c2)cc1	none (no result: SARS PLpro yeast-1, AmpC inh no detg, Pf growth 96h, Pf growth 48h)
CN(C)NC(=S)Nc1ccc(Cl)cc1	SARS PLpro yeast-1 11.2µM (no result: Pf growth 48h) | SARS PLpro yeast-2 active
COc1ccc(S(=O)(=O)Nc2cccc3c2O[C@H](CN(C)Cc2ccc(Cl)c(Cl)c2)[C@@H](C)CN([C@H](C)CO)C3=O)cc1	SARS PLpro yeast-1 inconclusive (no result: AmpC detergent, Sm TGR block, Pf growth 96h, Pf growth 48h) | SARS PLpro yeast-2 inconclusive
CCOc1ccc(C(=O)CC(=O)C(=O)NCCc2ccc(OC)c(OC)c2)cc1	SARS PLpro yeast-1 20µM, Pf growth 48h 13µM | SARS PLpro yeast-2 inconclusive
COc1ccc(N(CC(=O)Nc2nccs2)S(=O)(=O)c2c(C)nn(C)c2C)cc1	SARS PLpro yeast-1 inconclusive, AmpC detergent inconclusive, Pf growth 96h inconclusive (no result: Pf growth 48h) | SARS PLpro yeast-2 inactive
O=C(Cc1ccccc1)Nc1c[nH]c(=O)[nH]c1=O	Pf growth 96h inconclusive
CC(C)C[C@H]1CN=C(N(C)C)N1CC(C)C	none (no result: AmpC detergent, Sm TGR block, Pf growth 96h, Pf growth 48h)
CCOc1cccc(/C=N/Nc2ccc(S(=O)(=O)N(CC)CC)cn2)c1O	SARS PLpro yeast-1 7.94µM, AmpC detergent inconclusive, Pf growth 96h 2.62µM, Pf growth 48h 2.94µM | SARS PLpro yeast-2 inactive
CNCC(=O)Nc1c(C)n[nH]c1C	SARS PLpro yeast-1 inconclusive
